Laboratory results published in PubChem BioAssay AID1159580 (chemical genetic matrix, 2015).
Values joined by “and” are separate entries in the source; they are usually repeats but may differ in a detail not shown here. Equal values may be shown once. In all, about 5,500 compounds went through this assay and about 2,000 (36%) were called active. Inconclusive results (about 18%) are left out. No stated cut-off is given here; in the data, active means normalized growth mostly below about 0.91 (no sharp cut-off); inconclusive means no clear call, values can overlap the other calls; inactive means mostly above about 0.92. The list shows a part of the results.

Assay: chemical genetic growth profiling, strain panel (AID 1159580);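 further: tested at 20 µM; growth read once vehicle control cultures reached saturation at 30 °C; 1 = growth at the plate median or of vehicle wells; lower values mean less growth of the strain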
Conditions: S. cerevisiae deletion strains, growth OD

Measured: normalized growth

COc1ccc(CCC(=O)c2c(O)cc(O[C@@H]3O[C@H](CO)C(O)[C@H](O)C3O[C@@H]3O[C@@H](C)[C@H](O)[C@@H](O)[C@H]3O)cc2O)cc1O (some centres not stated)
inactive: locus YAL013W, strain DEP1, active compounds read low 1 | locus YAL021C, strain ccr4, active compounds read low 0.994 | locus YAL026C, strain drs2, active compounds read low 1.04 | locus YAL030W, strain snc1, active compounds read low 1.01 | locus YBL061C, strain skt5, active compounds read low 1.02 | locus YBR009C, strain hhf1, active compounds read low 1.02 | locus YBR021W, strain FUR4, active compounds read low 0.997 | locus YBR023C, strain chs3, active compounds read low 1.02 | locus YBR171W, strain sec66, active compounds read low 1.04 | locus YBR229C, strain ROT2, active compounds read low 0.998 | locus YBR231C, strain swc5, active compounds read low 1.03 | locus YBR279W, strain paf1, active compounds read low 1.02 | locus YCL011C, strain gbp2, active compounds read low 1.02 | locus YCL016C, strain dcc1, active compounds read low 1.01 | locus YCL029C, strain bik1, active compounds read low 0.972 | locus YCL061C, strain MRC1, active compounds read low 1.02 | locus YCL069W, strain vba3, active compounds read low 1.02 | locus YCR088W, strain abp1, active compounds read low 1.02 | locus YDL005C, strain med2, active compounds read low 1.03 | locus YDL035C, strain GPR1, active compounds read low 0.999 | locus YDL040C, strain nat1, active compounds read low 0.998 | locus YDL074C, strain BRE1, active compounds read low 0.966 | locus YDL101C, strain DUN1, active compounds read low 0.995 | locus YDL134C, strain PPH21, active compounds read low 0.997 | locus YDL185W, strain tfp1, active compounds read low 0.955 | locus YDL192W, strain arf1, active compounds read low 0.976 | locus YDR001C, strain nth1, active compounds read low 1.01 | locus YDR069C, strain doa4, active compounds read low 1.04 | locus YDR101C, strain arx1, active compounds read low 0.987 | locus YDR137W, strain rgp1, active compounds read low 1.04 | locus YDR150W, strain NUM1, active compounds read low 1.01 | locus YDR159W, strain sac3, active compounds read low 1.1 | locus YDR162C, strain NBP2, active compounds read low 0.99 | locus YDR195W, strain ref2 0.986 | locus YDR297W, strain sur2, active compounds read low 1.02 | locus YDR318W, strain mcm21, active compounds read low 0.978 | locus YDR334W, strain swr1, active compounds read low 1.03 | locus YDR335W, strain msn5, active compounds read low 1.01 | locus YDR388W, active compounds read low 0.995 | locus YDR392W, strain spt3, active compounds read low 1.02 | locus YDR502C, strain sam2, active compounds read low 1 | locus YEL003W, strain gim4, active compounds read low 1.02 | locus YEL037C, strain rad23, active compounds read low 1.01 | locus YEL061C, strain CIN8 (second series), active compounds read low 1.01 | locus YEL061C, strain CIN8, active compounds read low 0.999 | locus YER015W, strain faa2, active compounds read low 1.01 | locus YER016W, strain bim1, active compounds read low 1.03 | locus YER110C, active compounds read low 0.983 | locus YER111C, strain swi4, active compounds read low 1.01 | locus YER155C, strain BEM2 (second series), active compounds read low 1.03 | locus YER155C, strain BEM2, active compounds read low 0.992 | locus YER167W, strain BCK2, active compounds read low 0.994 | locus YFR010W, strain ubp6, active compounds read low 1.02 | locus YGL078C, strain dbp3, active compounds read low 0.994 | locus YGL086W, strain mad1, active compounds read low 0.999 | locus YGL167C, strain pmr1, active compounds read low 1.03 | locus YGL173C, strain kem1, active compounds read low 1.03 | locus YGL227W, strain vid30, active compounds read low 1.02 | locus YGL240W, strain doc1, active compounds read low 1.05 | locus YGL248W, strain PDE1, active compounds read low 1 | locus YGL253W, strain hxk2, active compounds read low 1.02 | locus YGR078C, strain PAC10, active compounds read low 1.01 | locus YGR135W, strain pre9, active compounds read low 1 | locus YGR229C, strain SMI1, active compounds read low 1.01 | locus YGR252W, strain gcn5, active compounds read low 1.07 | locus YHR013C, strain ard1, active compounds read low 1 | locus YHR027C, strain rpn1, active compounds read low 1.02 | locus YHR030C, strain SLT2, active compounds read low 1 and 0.973 | locus YHR079C, strain IRE1 (second series), active compounds read low 0.98 | locus YHR079C, strain IRE1, active compounds read low 0.961 | locus YHR094C, strain hxt1, active compounds read low 0.966 | locus YHR129C, strain ARP1, active compounds read low 0.998 | locus YHR142W, strain chs7, active compounds read low 1.01 | locus YHR200W, strain rpn10, active compounds read low 0.975 | locus YIL066C, strain RNR3, active compounds read low 0.994 | locus YIL073C, strain SPO22, active compounds read low 0.941 | locus YIL125W, strain kgd1, active compounds read low 0.981 | locus YIR030C, strain dcg1, active compounds read low 0.988 | locus YJL092W, strain hpr5, active compounds read low 1.01 | locus YJL095W, strain BCK1 (second series), active compounds read low 1.01 | locus YJL095W, strain BCK1, active compounds read low 0.969 and 0.981 | locus YJL115W, strain asf1, active compounds read low 1.02 | locus YJL129C, strain trk1, active compounds read low 1.03 | locus YJL134W, strain LCB3, active compounds read low 0.999 | locus YJL154C, strain vps35, active compounds read low 1.01 | locus YJL164C, strain tpk1, active compounds read low 0.995 | locus YJL166W, strain qcr8, active compounds read low 1.02 | locus YJL168C, strain set2, active compounds read low 0.978 | locus YJL187C, strain SWE1 (second series), active compounds read low 0.984 | locus YJL187C, strain SWE1, active compounds read low 1.04 | locus YJR043C, strain POL32, active compounds read low 0.963 | locus YJR066W, strain TOR1, active compounds read low 0.896
